hgDAF-12 ag: H. glycines DAF-12 receptor agonists, primary screen, cell-based, luminescence, HEK293, GAL4 fusion, UAS-luciferase. AID 687014, 2013. activation, % at 6.8 µM. Nuclear hormone receptor DAF-12 (Heterodera glycines), GAL4 fusion. 1.8% of 370,000 active. HEK293 GAL4-hgDAF12 UAS-luciferase reporter, agonist luminescence; normalized to butyrate control;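 active means activation above a cutoff set at the mean of all screened compounds plus 3 SD, cut at about 10% in these data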
SMARCA2 activ: SMARCA2 (BRM) function activators, primary screen, cell-based, luminescence, high throughput | MG213 cells, MMTV-luciferase reporter, dexamethasone, overnight | activation, % at 9.1 µM | 1% of 370,000 active; in the data active means activation above about 7.8%
hcDAF12 agonist: H. contortus DAF-12 nuclear receptor activators, primary screen, cell-based, luminescence, HEK293, lit1-tk-luc reporter; HEK293 hcDAF-12 lit1-tk-luc reporter; 0% DMSO, 100% Δ7-dafachronic acid; activation, % at 6.8 µM; 1.4% of 370,000 active; AID 652067, 2013;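 active means activation above the mean of all tested compounds plus 3 SD, cut at about 5.5% in these data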
ssDAF-12 act: S. stercoralis DAF-12 nuclear receptor activators, primary screen, cell-based, luminescence, HEK293, GRIP1 co-expression, lit1-tk-luc | 1% of 370,000 active | AID 652126, 2013 | Nuclear hormone receptor DAF-12 (Strongyloides stercoralis) | HEK293 ssDAF-12/GRIP1 lit1-tk-luc reporter; % of 3 µM dafachronic acid response | activation, % at 6.8 µM;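 active means activation above the mean over all tested compounds plus 3 SD, cut at about 0.9% in these data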
DAX1 inh-1: DAX1 (NR0B1) inhibitors, primary screen, cell-based, HEK293, Gal4-DAX1, luciferase luminescence. 0.99% of 340,000 active. AID 504766, 2011. inhibition, % at 6.75 µM. HEK293 Gal4-DAX1 luciferase reporter. Nuclear receptor subfamily 0 group B member 1 (Homo sapiens), P51843;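 active means inhibition above the mean over all tested compounds plus 3 SD, cut at about 4.2% in these data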;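 further: inhibition shows as a rise in luminescence from relieved DAX1 repression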
Target sequence (P51843 207-470 limits assumed): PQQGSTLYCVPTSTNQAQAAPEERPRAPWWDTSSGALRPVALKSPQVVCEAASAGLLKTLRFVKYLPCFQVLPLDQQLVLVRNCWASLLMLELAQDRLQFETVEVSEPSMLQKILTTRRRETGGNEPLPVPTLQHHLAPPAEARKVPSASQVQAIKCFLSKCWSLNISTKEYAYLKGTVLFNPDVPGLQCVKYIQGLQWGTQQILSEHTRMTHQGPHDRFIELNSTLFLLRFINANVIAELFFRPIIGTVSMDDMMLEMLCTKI
DAX1 inh-2: DAX1 (NR0B1) inhibitors on StAR promoter, primary screen, cell-based, luminescence, SF-1 (NR5A1), full-length DAX-1; HEK293T StAR-luciferase reporter, SF-1/DAX-1 repression relief; inhibition, % at 6.8 µM; 1.1% of 370,000 active;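 active means inhibition above the mean over all tested compounds plus 3 SD, cut at about 3.6% in these data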;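 further: higher inhibition means more luminescence from relief of DAX-1 repression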
Each line names hits and unclear results; the compound was inactive in the other large screens; ! = not confirmed by another sample. Compounds with a hit are over-represented: about 4.8% of the library has one in this group of screens.

C/C(=C\C(=O)Nc1cscc1C)C(=O)O	ssDAF-12 act 1.1
NC(=O)c1cnc(Cc2c[nH]c3ccccc23)c(I)c1	ssDAF-12 act 0.9 (no result: DAX1 inh-1)
CC1=C(C(=O)Nc2ccc(C)cc2C)C(c2ccc(Cl)cc2)n2nc(C(=O)OC(C)C)nc2N1 (stereo not given)	DAX1 inh-1 4.4
CCOc1ccc(N(Cc2nnc3n2CCCCC3)C(=O)Nc2cccc(C)c2)cc1	DAX1 inh-1 6.6
Cc1cccc(N2CCN(c3nnc(C(F)(F)F)s3)CC2)c1	none
C/C(=N/NC(=O)c1cccnc1)c1cccc(O)c1	none (no result: DAX1 inh-1)
Cc1ccc(C(=O)Nc2cccc(-c3ccc(N4CCOCC4)nn3)c2)cc1	DAX1 inh-2 4.5
CCCc1nnc(SCC(=O)N(CC)CC)n1CC1CCCO1 (stereo not given)	DAX1 inh-1 5.5
O=C(c1ccc(Cl)cc1)C1CCN(c2ncnc3sccc23)CC1	none (no result: SMARCA2 activ, DAX1 inh-1, DAX1 inh-2)
COc1ccccc1OCC(=O)Nc1ccccn1	hgDAF-12 ag 13.1
COc1ccc(C(=O)NC(=S)Nc2ccccc2F)cc1	hgDAF-12 ag 10.9
O=C(c1ccccc1Cl)N1CCC(Oc2cccnc2)CC1	none (no result: DAX1 inh-1)
Cc1ccc(SCc2ccc(C(=O)Nc3nccs3)o2)cc1	none
O=C(c1ccc2nc(Cc3cccc(Cl)c3)oc2c1)N1CCC(O)CC1	none
COc1ccc(NC(=O)NNC(=O)CCC(=O)Nc2ccccc2Cl)cc1	DAX1 inh-1 8.3
COc1ccc(N(CC(=O)Nc2cccc([N+](=O)[O-])c2C)S(C)(=O)=O)cc1OC	none
CCOC(=O)C1CCN(C(=O)c2cc3c(=O)n4cccc(C)c4nc3s2)CC1	hcDAF12 agonist 6.5
CCOC(=O)c1[nH]c2ccccc2c1NC(=S)Nc1cc(C)ccc1C	hcDAF12 agonist 6.1
CCOC(=O)c1c(N)sc(C(=O)Nc2ccc3c(c2)OCO3)c1C	hcDAF12 agonist 5.8
O=C(N/N=C/c1ccc(OCC(=O)N2CCCCC2)cc1)c1ccccc1	none
O=C(Nc1ccsn1)c1ccc(Cl)cc1Cl	hgDAF-12 ag 12, DAX1 inh-1 4.5
COC(=O)c1ccc2c(=O)n(CCCCCC(=O)NC3CCCCC3)c(=O)[nH]c2c1	hcDAF12 agonist 5.8 (no result: DAX1 inh-1)
C=CCn1c(-c2csc(-c3ccccc3)n2)n[nH]c1=S	none
CCN1CCN(c2ncnc3c2cnn3-c2ccccc2)CC1	none
N#Cc1cc(NC2CCCC2)c([N+](=O)[O-])cc1C#N	none
c1ccc(-c2cn3c(n2)SCC3)cc1	SMARCA2 activ 7.8
O=C(O)CCC(=O)/C=C/c1ccccc1	none
O=c1[nH]c2cccnc2c2ccsc12	DAX1 inh-1 5.9
[S-]c1nnc(-c2ccc(Br)cc2)n1-c1ccccc1.[Zn+2]	none
CC(C)C[C@@H]1COc2cc(F)ccc2S(=O)(=O)N1C	none (no result: DAX1 inh-1)
COC(=O)[C@]1(CNS(=O)(=O)C2CC2)CC(=O)N(C)[C@@H]1c1ccccc1	none (no result: DAX1 inh-1)
Cc1cc(Cl)ccc1Nc1ncccc1C(N)=O	DAX1 inh-1 9.6
Cc1cc(N2CCN(C(=O)Oc3ccc(-c4ccccc4)cc3)CC2)c2ccccc2n1	none (no result: DAX1 inh-1)
COC(=O)c1c(N=CN(C)C)c(C#N)c2n1CCCC2	DAX1 inh-1 6.0
Cc1ccc(/C=C/C(=O)Nc2ccc(N(C)C)cc2)o1	ssDAF-12 act 1.6
COc1cc(/C=N/Nc2cccc3cccnc23)cc(OC)c1O	hgDAF-12 ag 13.0
C=CCNC(=O)NC(=O)COC(=O)CNS(=O)(=O)c1ccc(F)c(F)c1F	DAX1 inh-1 5.2
COC(=O)c1cc2c(c3c4cc(C)ccc4n(S(=O)(=O)c4ccc(OC)cc4)c13)C(=O)N(Cc1ccccc1OC)C2	none (no result: DAX1 inh-1)
O=C(NCCc1c[nH]c2ccccc12)/C(=C\c1cccnc1)NC(=O)c1ccco1	none
Cc1cccc(-n2c(Cc3cc(=O)[nH]c(=O)[nH]3)nnc2SCC(=O)N2CCc3ccccc32)c1	hcDAF12 agonist 6.2
Cc1ccc(-c2cc(C(F)F)n3ncc(C(=O)N4CCCCC4c4cccnc4)c3n2)cc1 (stereo not given)	hcDAF12 agonist 5.7, DAX1 inh-1 4.5
COCCCNCCCCOc1ccc(OCc2ccccc2)cc1	none
Nc1ncnc(Sc2ccccc2)c1[N+](=O)[O-]	none
Cc1cccc(NC(=S)N/C(=N/S(=O)(=O)c2ccccc2)c2ccccc2)c1	hgDAF-12 ag 12!
COc1ccccc1OCCNC(=O)c1cc(SC)ccc1Cl	none
O=C(Nc1ccc2c(c1)OCO2)c1c(F)cccc1F	hgDAF-12 ag 13
COc1ccc2oc(=O)c(C(=O)Nc3ccccc3-c3ccccc3)cc2c1	none
O=C(O)c1ccc(COc2ccc3ccccc3c2/C=C2/NC(=O)N(c3ccccc3)C2=O)cc1	ssDAF-12 act 1.0
CC(=O)NC(C)C12CC3CC(CC(CC(=O)O)(C3)C1)C2 (stereo not given)	DAX1 inh-1 4.4
O=C1C=C(Nc2ccccc2C(=O)O)c2ccccc2C1=O	hcDAF12 agonist 6.3
CCCCCCC/C=C(\C)[C@@H](O)[C@@H](C)C(=O)N1CCC[C@@H]1C(=O)O	none (no result: SMARCA2 activ, DAX1 inh-1, DAX1 inh-2)
CCC(=O)NC1=C(NC(C)c2ccccc2)C(=O)c2ccccc2C1=O (stereo not given)	none
CCCC(=O)NC(=S)Nc1cccc(NC(=O)c2ccccc2)c1	none
NC(=O)CSc1nnc(CNc2ccc(F)cc2)n1CC1CCCO1 (stereo not given)	none
O=C(NCc1ccc(F)cc1)c1c2c(nc3ccccc13)CCN(Cc1ccccc1)C2	DAX1 inh-1 4.8
COC(=O)[C@]12C[C@H](CC(=O)N3CCC(c4ccccc4)CC3)C(=O)N(CCC3=CCCCC3)C1=C[C@H](COCc1ccccc1)O[C@@H]2C	none (no result: DAX1 inh-1)
CCc1ccc2oc(C(=O)Nc3cccnc3)c(C)c2c1	DAX1 inh-1 5.1 (no result: hgDAF-12 ag, SMARCA2 activ, hcDAF12 agonist, ssDAF-12 act, DAX1 inh-2)
Cc1cccc(NC(=O)CN(C)S(=O)(=O)c2ccc3c(c2)n(C)c(=O)c(=O)n3C)c1C	hcDAF12 agonist 6.1
COc1ccccc1CNC(=O)c1ccc(NC2=NC3CS(=O)(=O)CC3S2)cc1 (stereo not given)	hgDAF-12 ag 10
CC(=O)Nc1ccc(N/C=C/C(=O)c2ccc(Cl)cc2)cc1	none
